# Source: publication PMC12136788
# Over roughly 24,000 sequences, “enrichment r” has its median near 0.99; the highest 2% begin near 3.7. The list comes from a sample in which the highest values are over-represented; it also holds similar and randomly drawn sequences.
# T1: UNK ZnF1-3 (human, UniProt Q9C0B0 31-174)
# T1 sequence: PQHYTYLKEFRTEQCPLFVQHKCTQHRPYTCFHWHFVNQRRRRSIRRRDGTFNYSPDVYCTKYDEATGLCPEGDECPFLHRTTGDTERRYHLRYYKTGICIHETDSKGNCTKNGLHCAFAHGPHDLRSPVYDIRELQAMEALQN
# B1: chr17:45747064:45747065:+_ENSG00000108424_ENST00000290158|hu_hu|hu_hu_hu_mus_True|38_98 (ssRNA)
# RNA: GGGAGUUCUACAGUCCGACGAUCGCCCACAGUCCACGCAGCUGUAUCUCGAACAACUACACUGGGGUCUUUCAUUAGUUCUAUUAGGGUGGGCAUAGCCUGUAUAACUAAUGGUUUCAGUUGAUUAGGCUCUGGUCCUUCCAACAACAGAGGAUUGAGCAUCA
# B2: chr1:244855233:244855234:+_ENSG00000121644_ENST00000302550|hu_mus|hu_hu_hu_mus_True|98_98 (ssRNA)
# RNA: GGGAGUUCUACAGUCCGACGAUCCAUCAGAUGGUAGGCAUUGCCUUUAUACUCUUUCCCCAGUUCUUCUACAAUUUUCUCUAUAUCAUCUUCUAGAAAGUCCGUACUUCCUAGAACAACAGCUUCUUUAAAUUUAAAUGUUUCCAACAGAGGAUUGAGCAUCA
# B3: chr3:10015032:10015033:+_ENSMUSG00000027533_ENSMUST00000029046|mus_mus|mus_mus_mus_hu_True|58_58 (ssRNA)
# RNA: GGGAGUUCUACAGUCCGACGAUCGUUUUUACCAUCACAAGUGAUGAUACAAUCUGGCUUGGCCAUUGCGCCCAUUUUCCUAAGAGCUAUUCCCACUCCUAGCUCCUUCAUGUAUUCAUCAAAGCCUUUGCUGUCCACCAGGCGCAACAGAGGAUUGAGCAUCA
# B4: chr14:102449733:102449734:+_ENSG00000197102_ENST00000360184|hu_mus|FALSE|FALSE (ssRNA)
# RNA: GGGAGUUCUACAGUCCGACGAUCCAGCACCUGGAGCUUCUCGUACUCGUCGUCCCACGUCUGGAAGACUUCGAAGCAAGCCACCAUGACCUUUUCAAACUCUUCAUAGGCUACAUGCAUCAACUUCCGAGUGCCCAAGACCUUCAACAGAGGAUUGAGCAUCA
# B5: chr7:107985766:107985767:+_ENSMUSG00000029461_ENSMUST00000049053|mus_hu|FALSE|FALSE (ssRNA)
# RNA: GGGAGUUCUACAGUCCGACGAUCCCCUAGGUAAAUUUUUGUAAGCAAGGUGCCCACUAGGUAGGAAGGCUGCAUUUAAUGCUAAUUUACUGUAAGGUCUAGGGAAGUCCUUUCCGCUUCUCUGGGCCUCAGUUUCCUCAUCUGCAACAGAGGAUUGAGCAUCA
# B6: chr10:57235669:57235670:-_ENSMUSG00000019877_ENSMUST00000020027|mus_hu|FALSE|FALSE (ssRNA)
# RNA: GGGAGUUCUACAGUCCGACGAUCAAAUUGUGGAAUACAAUGUCUACACACAGAAUAAGGUUGGGGAAUUAAGCUGAAUUGUUAUAUUCCAUUCACAUUAAUAAAUAUUUUUAAAGAAGAAAUUGUAGAUUUUAAAAGCUUCAUCAACAGAGGAUUGAGCAUCA
# B7: chr6:30403744:30403745:+_ENSMUSG00000029775_ENSMUST00000068259|mus_mus|motif|central (ssRNA)
# RNA: GGGAGUUCUACAGUCCGACGAUCAGGAGAAGGCUAAACACUGAUUAUCUAUGGAUUUCGAUUGUGUGUGCUUUCACCUUGCGGCAGUGGAUAACGAAAGAUCAGUCAUACUUUUAAUCUAGAAAUGUUAAUAUUUUCAUCAUACAACAGAGGAUUGAGCAUCA
# B8: 48457567_48458910_1668_CDS_ENSG00000079387_ENST00000551330|human|control|control (ssRNA)
# RNA: GGGAGUUCUACAGUCCGACGAUCGAGAACUUCAUCCUGAUUCCCAUUACGAAAUACAUUCUUUAUUUCUUUCUCCAUUUCCUCUGUAAUUUCAGGAAAUUCAUCUUCACUAUCAGUUAAUUUAUGACCUUUUUUUUGUGUUUCCAACAGAGGAUUGAGCAUCA
# B9: chr4:136876768:136876769:-_ENSMUSG00000006699_ENSMUST00000051477|mus_mus|FALSE|FALSE (ssRNA)
# RNA: GGGAGUUCUACAGUCCGACGAUCAAACAACAAACGUUUGUGGGGAUUUUUGUUUUUUUUUUUAAACAAAGAAAACAAAAACUAGCACUCAUUGCUUUUCAGACAAUACAUAAUUAUUCAAAAUUAACUAUUACUGGAAGGGCACAACAGAGGAUUGAGCAUCA
# B10: chr14:62153831:62153832:-_ENSMUSG00000021930_ENSMUST00000100496|mus_mus|FALSE|FALSE (ssRNA)
# RNA: GGGAGUUCUACAGUCCGACGAUCAUAUUUGUUUAAAUAAGAUUAAAUAAGUUGCCUAGAUCUUUUAAACCAAACCUCAGCAUGGUAUAAUGAAUACAUGGGUUCCUUGGACAACAAUUAGAAGCUCAGUGUUCAGCAUGUGUUCAACAGAGGAUUGAGCAUCA
# B11: 98287512_98287632_2604_3pUTR_ENSG00000180543_ENST00000322128|human|control|control (ssRNA)
# RNA: GGGAGUUCUACAGUCCGACGAUCUACCUCCCCAGCUGUAUGUAGAAAAAUGUGGUUUUUCAGUUGUUUUCUCUGUGGUACUAUUUAAACAAAAUAAAAAAGAAUAAGGAAAGAAGGAAGGGGAAGGCAGAAGAGGAGGAAAGGCAACAGAGGAUUGAGCAUCA
# B12: chr17:64801638:64801639:+_ENSG00000154229_ENST00000413366|hu_mus|hu_hu_hu_mus_False|28_38 (ssRNA)
# RNA: GGGAGUUCUACAGUCCGACGAUCUAUAUAUAUAUAUACAUAUGUACACAUAUAUAGUAAAACCCUAGUUAAACGUGUAAAGUAGCCAUUCAUUUUUGAAAUUUUAUCUACAUUUAAAAAUUAAUAUAUCUGAUAGAGUGCCAGCAACAGAGGAUUGAGCAUCA
# B13: chr16:35696996:35696997:-_ENSMUSG00000022848_ENSMUST00000023554|mus_mus|FALSE|FALSE (ssRNA)
# RNA: GGGAGUUCUACAGUCCGACGAUCAAGACGGGUCCAGGAGCCAUGCAAUGAGUAUGUUUUUGUUUUUGUUUUUUUUAAAAAUCCAUUAUUUAUAGAAAGAAAUAGGUAUUGGCAAAAAUCUGUCCAAUCAAAUACAAUGACUUCCAACAGAGGAUUGAGCAUCA
# B14: chr14:57341393:57341394:-_ENSMUSG00000021938_ENSMUST00000022507|mus_hu|FALSE|FALSE (ssRNA)
# RNA: GGGAGUUCUACAGUCCGACGAUCCUGAAUAUUCAGAAGCUAUAUGAAAUGUAGCUGGAAAUUCCGAUUUCACAGAACAUCAGUGGUUUAUACAAAUUAAACUCCCAUACCCUCCCACCCCCACAUAUACUACUCUAUCUACCCCAACAGAGGAUUGAGCAUCA
# B15: chr4:140213729:140213730:-_ENSG00000109390_ENST00000265500|hu_mus|FALSE|FALSE (ssRNA)
# RNA: GGGAGUUCUACAGUCCGACGAUCGAAGCUGACUGUAUUAUUUCCAAAGUUUAUUCCAAUCCAUUUCUUCUUUUAUACUCCAAAACAUCUUCAUUGUGUGUUUGGAUGAGCUACAAGAUAAUGGUUAAAAUUAGAAAUGUGAGCCAACAGAGGAUUGAGCAUCA
# B16: chr11:130013608:130013609:+_ENSG00000084234_ENST00000528499|hu_hu|motif|central (ssRNA)
# RNA: GGGAGUUCUACAGUCCGACGAUCAGCAUGUGUCAGACAAUACAAUGGAAGUGGGGUUUCUGAUUAAUUUAAAAAAGAAAACGGCAUCAAAUAUCUGCAAUAGAUCAUUUUUUUCAUUUAAGGUUUAUAUAUCAUAUAUUGUUACAACAGAGGAUUGAGCAUCA
# B17: chr14:49633609:49633610:-_ENSMUSG00000061244_ENSMUST00000162175|mus_mus|FALSE|FALSE (ssRNA)
# RNA: GGGAGUUCUACAGUCCGACGAUCCAUUCAUUUUCUGACACCAACAUUUUCCAGGAUUAUAACAGUCAUGUAGGUUUAUAGAAUUUGAAAUUUAUAAAUUAAAGUAUAGAAUUCAACAUAACAGGGAAAAGAUAAAAAUACAGCCAACAGAGGAUUGAGCAUCA
# B18: chr7:141450121:141450122:+_ENSG00000106028_ENST00000265304|hu_mus|hu_hu_hu_mus_True|68_68 (ssRNA)
# RNA: GGGAGUUCUACAGUCCGACGAUCUCAUCCGUUCUAUGCCUUUUCUUUUGUCUGGUCACUCAGAAAUAUAAUAUUAUCAGCUAUGAUUGUUGUUGCUUGCCGCCUCACAUUGUUUUUAUCCAUGUACUCGCCAUAGUCCACUUUCAACAGAGGAUUGAGCAUCA
# B19: chr11:80063784:80063785:+_ENSMUSG00000017686_ENSMUST00000092857|mus_mus|FALSE|FALSE (ssRNA)
# RNA: GGGAGUUCUACAGUCCGACGAUCCAUUAGGUUUCUUCCAAGGAGAGACUGAAGAACUCCAGUUUUCCCACAGCCUUUCACUCCAAUUACAUUACACCUGAACACAUUUCUCUGAGUCUGUUUUUUCUGCAGGUCAAUCUUUUUCAACAGAGGAUUGAGCAUCA
# B20: chr9:95013113:95013114:-_ENSG00000196305_ENST00000443024|hu_hu|hu_hu_hu_mus_False|58_58 (ssRNA)
# RNA: GGGAGUUCUACAGUCCGACGAUCCUCAGUCAGAAAGGGCGUGUAAGGGGCCAUCAGUCUGCACAGAGAAAGCAGGACACUAAACAAUGUCUCCAGAGCCAUGACACAGUCUUCCACCCCACUCUCACCCUUUAACCUCCUCCUCAACAGAGGAUUGAGCAUCA
# B21: 76184225_76186117_1027_CDS_ENSG00000119685_ENST00000298832|human|control|control (ssRNA)
# RNA: GGGAGUUCUACAGUCCGACGAUCCCAUUUGUUUCCAUAAUCCUCCACUUCUGGAUCGUCACAACUGACGUAAUCUCCACUUUUCUUGUUGACACUGUAGUUUGUCAGAUGCAUGAACUGGUUCCGAAUGUUCUUGGCUCCUUGCAACAGAGGAUUGAGCAUCA
# B22: chr11:31958201:31958202:+_ENSMUSG00000020297_ENSMUST00000020537|mus_mus|FALSE|FALSE (ssRNA)
# RNA: GGGAGUUCUACAGUCCGACGAUCCCAUGAGUUUGUGCAAAUCUUGCAAGCUCACCAUUGAGUGGUACUCUGUGCAUUCCUAGUUGAGAAAUGCCAACAUCACCUUCCUCUCCAAAUCAGCCUUGCCUGCCAUCGCUGUGCUUCCAACAGAGGAUUGAGCAUCA
# Target: T1, UNK ZnF1-3
# Assay: nsRBNS (natural sequence RNA bind-n-seq); RBNS binding buffer (assumed for nsRBNS): 25 mM Tris pH 7.5, 150 mM KCl, 3 mM MgCl2, 0.01% Triton X-100, 500 ug/ml BSA, 20 U/ml SUPERase-In, 4 C; UNK is unkempt and MSI1 is Musashi-1; names of the RNAs are library labels; protein concentration not given here; high values mean tight binding
row,Binder,binding signal
1,B1,0.573 enrichment R
2,B2,1.59 enrichment R
3,B3,0.594 enrichment R
4,B4,1.2 enrichment R
5,B5,0.876 enrichment R
6,B6,6.49 enrichment R
7,B7,0.934 enrichment R
8,B8,0.373 enrichment R
9,B9,0.695 enrichment R
10,B10,0.982 enrichment R
11,B11,3.05 enrichment R
12,B12,2.54 enrichment R
13,B13,2.16 enrichment R
14,B14,4.65 enrichment R
15,B15,1.21 enrichment R
16,B16,5.2 enrichment R
17,B17,5.9 enrichment R
18,B18,0.465 enrichment R
19,B19,0.484 enrichment R
20,B20,1.48 enrichment R
21,B21,0.4 enrichment R
22,B22,0.67 enrichment R
